Reference: PubChem BioAssay
Calls of active or inactive are those of the source. Unless noted, no rule for the calls is given here.

Columns and labels:
[1] = anti-His antibody binders, primary screen, artefact control for SMM control protein annotation, biochemical, small-molecule microarray, 635 nm fluorescence (AID 1128); conditions: anti-His Alexa647 antibody binding, higher = more signal;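 also: score merges feature fluorescence with signal-to-noise for each printed compound spot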
[2] = system: Human papillomavirus type 1a E7 protein (residues 1-88); assay: HPV1a E7 small-molecule binders, primary screen, biochemical, small-molecule microarray, residues 1-88, 635 nm (AID 1129); conditions: small-molecule microarray binding, fluorescence 635 nm; higher = more signal
[3] = biological target: Focal adhesion kinase 1 (Homo sapiens) (UniProt Q05397); assay: small-molecule microarray binders of FAK, primary screen, biochemical, 635/667 nm fluorescence, BSA, DTT (AID 1130); conditions: PTK2 binding, 635 nm fluorescence, higher = more signal;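 also: composite of spot emission at 667 nm and signal to noise over triplicate slides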
Focal adhesion kinase 1 (Homo sapiens), sequence (Q05397 whole entry, looked up): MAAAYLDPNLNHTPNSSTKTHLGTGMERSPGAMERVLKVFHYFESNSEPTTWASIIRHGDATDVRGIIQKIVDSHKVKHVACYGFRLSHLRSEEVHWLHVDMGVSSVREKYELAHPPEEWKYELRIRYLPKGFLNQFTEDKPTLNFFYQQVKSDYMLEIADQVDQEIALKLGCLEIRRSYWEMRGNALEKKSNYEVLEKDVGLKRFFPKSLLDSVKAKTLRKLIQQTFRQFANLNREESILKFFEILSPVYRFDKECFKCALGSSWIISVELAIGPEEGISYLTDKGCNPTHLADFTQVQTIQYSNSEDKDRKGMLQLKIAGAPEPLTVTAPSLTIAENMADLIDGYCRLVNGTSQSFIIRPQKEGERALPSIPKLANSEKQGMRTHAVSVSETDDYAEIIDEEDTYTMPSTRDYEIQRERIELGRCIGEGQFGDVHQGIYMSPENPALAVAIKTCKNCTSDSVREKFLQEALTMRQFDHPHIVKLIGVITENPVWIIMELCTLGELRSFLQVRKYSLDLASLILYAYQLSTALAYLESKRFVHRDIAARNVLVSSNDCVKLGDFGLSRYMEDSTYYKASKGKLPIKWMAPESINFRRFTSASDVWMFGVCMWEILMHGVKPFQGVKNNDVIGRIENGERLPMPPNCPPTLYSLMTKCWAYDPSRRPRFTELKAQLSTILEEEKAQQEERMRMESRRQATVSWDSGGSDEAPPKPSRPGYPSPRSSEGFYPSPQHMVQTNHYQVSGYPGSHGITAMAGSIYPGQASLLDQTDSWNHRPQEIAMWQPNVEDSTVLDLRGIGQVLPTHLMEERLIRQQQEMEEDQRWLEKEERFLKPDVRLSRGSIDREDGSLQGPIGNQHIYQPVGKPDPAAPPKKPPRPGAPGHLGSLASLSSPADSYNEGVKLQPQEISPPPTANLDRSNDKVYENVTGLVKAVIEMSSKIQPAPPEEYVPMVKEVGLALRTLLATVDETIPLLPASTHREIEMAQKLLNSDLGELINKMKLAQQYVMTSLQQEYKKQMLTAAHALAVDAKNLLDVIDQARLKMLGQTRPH

[4] = system: Fibrinogen (Alexa647-labelled); assay: fibrinogen binders on compound microarrays, profiling panel, artefact control for SMM control-protein annotation, biochemical, small-molecule microarray, 635/667 nm fluorescence (AID 1131); conditions: fibrinogen-A647 binding fluorescence, higher = more signal;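 also: z-score merges 667 nm fluorescence with per-spot signal-to-noise over triplicate slides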
[5] = biological target: Follistatin (Homo sapiens) (UniProt P19883); assay: follistatin binders on small-molecule microarrays, primary screen, biochemical, small-molecule microarray, 635/667 nm fluorescence (AID 1132); conditions: FST binding, 635 nm fluorescence, higher = more signal
Follistatin (Homo sapiens), sequence (P19883 whole entry, looked up): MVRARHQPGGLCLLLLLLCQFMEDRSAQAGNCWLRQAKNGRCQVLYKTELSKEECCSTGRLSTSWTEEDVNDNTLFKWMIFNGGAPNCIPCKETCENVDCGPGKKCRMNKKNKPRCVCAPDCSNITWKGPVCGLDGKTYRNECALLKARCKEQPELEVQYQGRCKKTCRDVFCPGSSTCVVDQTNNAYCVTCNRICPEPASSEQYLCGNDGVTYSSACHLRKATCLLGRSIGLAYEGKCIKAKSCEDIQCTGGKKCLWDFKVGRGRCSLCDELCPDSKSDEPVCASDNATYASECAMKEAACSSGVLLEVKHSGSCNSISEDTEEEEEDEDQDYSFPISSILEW

[6] = biological target: Fibroblast growth factor 2 (Homo sapiens) (UniProt P09038); assay: FGF2 binders on small-molecule microarrays, primary screen, biochemical, small-molecule microarray, 635/667 nm fluorescence (AID 1133); conditions: small-molecule microarray binding, FGF2, fluorescence 635/667; higher = more signal
Fibroblast growth factor 2 (Homo sapiens), sequence (P09038 whole entry, looked up): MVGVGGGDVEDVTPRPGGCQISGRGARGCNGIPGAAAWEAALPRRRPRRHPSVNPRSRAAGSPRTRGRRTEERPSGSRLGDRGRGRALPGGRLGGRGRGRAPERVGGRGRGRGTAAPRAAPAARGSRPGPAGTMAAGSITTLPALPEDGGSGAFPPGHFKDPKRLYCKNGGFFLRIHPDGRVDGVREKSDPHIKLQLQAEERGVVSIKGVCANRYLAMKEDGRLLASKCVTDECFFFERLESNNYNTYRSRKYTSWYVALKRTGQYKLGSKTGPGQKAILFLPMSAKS

[7] = mitochondrial membrane potential change in A549 cells, profiling panel, cell-based, JC-1 fluorescence, basal, 24 h, 100 nL (AID 1138); conditions: higher = more signal;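 also: A549 lung adenocarcinoma cells under basal conditions with no added stimulus; test concentration not given here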
[8] = system: Lefty1; assay: Lefty1 binders on small-molecule microarrays, primary screen, biochemical, small-molecule microarray, 635/667 nm fluorescence (AID 1139); conditions: small-molecule microarray binding, fluorescence 635/667; higher = more signal
[9] = system: wheat germ agglutinin (Triticum aestivum), Alexa647-labelled; assay: wheat germ agglutinin binders on compound microarrays, profiling panel, artefact control for SMM control-protein annotation, biochemical, small-molecule microarray, 635/667 nm fluorescence (AID 1140); conditions: WGA-A647 binding, 635 nm fluorescence, higher = more signal;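 also: score merges 667 nm feature emission with signal to noise over triplicate slides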
[10] = biological target: Luciferin 4-monooxygenase (Photinus pyralis) (UniProt P08659); assay: firefly luciferase enzyme inhibitors, primary screen, biochemical, luminescence, purified enzyme, 2006 set (AID 1141); conditions: SteadyGlo luminescence, 30 min, higher = more signal, called active from +8 up or from −8 down;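 also: cell-free assay with purified firefly luciferase at 100 ng per well in PBS; test concentration not given here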
Luciferin 4-monooxygenase (Photinus pyralis), sequence (P08659 whole entry, looked up): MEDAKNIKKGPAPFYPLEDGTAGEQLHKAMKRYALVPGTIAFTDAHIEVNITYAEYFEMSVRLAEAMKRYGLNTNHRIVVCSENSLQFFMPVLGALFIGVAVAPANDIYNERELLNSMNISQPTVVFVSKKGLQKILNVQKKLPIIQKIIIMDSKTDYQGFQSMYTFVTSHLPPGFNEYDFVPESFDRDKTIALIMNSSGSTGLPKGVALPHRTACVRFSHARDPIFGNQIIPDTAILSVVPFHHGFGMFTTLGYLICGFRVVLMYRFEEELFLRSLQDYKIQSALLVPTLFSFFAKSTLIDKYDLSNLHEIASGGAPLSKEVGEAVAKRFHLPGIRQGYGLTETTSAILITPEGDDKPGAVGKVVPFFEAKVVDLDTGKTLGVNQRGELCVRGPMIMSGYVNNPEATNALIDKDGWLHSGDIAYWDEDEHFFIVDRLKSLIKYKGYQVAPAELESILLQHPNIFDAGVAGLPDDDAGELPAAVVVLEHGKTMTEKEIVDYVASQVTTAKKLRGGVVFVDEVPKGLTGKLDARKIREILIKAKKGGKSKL

[11] = system: Wnt5a (protein binding on small-molecule microarray); assay: Wnt5a binders on small-molecule microarray, primary screen, biophysical, 635/667 nm fluorescence (AID 1142); conditions: 635 nm fluorescence, higher = more signal;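 also: fluorescence read at 667 nm with signal to noise per printed feature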
[12] = cell viability in Huh7 cells, primary screen, cytotoxicity control for HCV replication inhibitor project, CellTiter-Glo luminescence, basal, 48 h (AID 1143); conditions: Huh7 HCV replicon, higher = more signal, called active from +8 up or from −8 down;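 also: Huh7 hepatoma cells carrying a hepatitis C replication reporter with no stimulus; test concentration not given here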
[13] = P. aeruginosa biofilm formation inhibitors, primary screen, PAO1 strain, BacTiter-Glo luminescence, LB-PBS (AID 1144); conditions: 12 h, higher = more signal
[14] = CREB reporter modulators without forskolin, primary screen, cell-based, PC12, CRE-LacZ reporter, unstimulated (AID 1145); conditions: no forskolin, luminescence, 4.5 h, higher = more signal, called active from +8 up or from −8 down
[15] = CREB reporter modulators under forskolin, primary screen, cell-based, PC12, CRE-LacZ reporter, forskolin-stimulated (AID 1146); conditions: luminescence, 4.5 h, higher = more signal, called active from +8 up or from −8 down;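 also: PC12 cells with 6xCRE LacZ reporter stimulated by forskolin 10 µM; beta-galactosidase reporter signal reflecting CREB driven transcription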
[16] = biological target: Streptavidin (Streptomyces avidinii) (UniProt P22629); assay: streptavidin binders on small-molecule microarray, primary screen, artefact control for SMM compound annotation, biophysical, 635/667 nm fluorescence (AID 1147); conditions: streptavidin binding, higher = more signal;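 also: signal reflects streptavidin binding to arrayed compounds as a control protein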
Streptavidin (Streptomyces avidinii), sequence (P22629 whole entry, looked up): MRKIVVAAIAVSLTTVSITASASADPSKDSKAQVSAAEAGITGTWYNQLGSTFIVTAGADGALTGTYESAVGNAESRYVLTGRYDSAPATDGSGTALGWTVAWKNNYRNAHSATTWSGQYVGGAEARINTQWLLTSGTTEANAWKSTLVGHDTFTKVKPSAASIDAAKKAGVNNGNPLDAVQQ

[17] = small-molecule binders of probe aInhba, primary screen, biochemical, small-molecule microarray, 635/667 nm fluorescence (AID 1148); conditions: higher = more signal;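 also: score merges 667nm spot fluorescence with signal-to-noise for antibody binding to printed compounds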
[18] = biological target: Torsin-1A (Homo sapiens) (UniProt O14656); assay: torsin A binders from cell lysate, primary screen, small-molecule microarray, wild-type, 635/667 nm (AID 1149); conditions: COS7 hTOR1A-WT lysate, 635 nm fluorescence, higher = more signal
Torsin-1A (Homo sapiens), sequence (O14656 whole entry, looked up): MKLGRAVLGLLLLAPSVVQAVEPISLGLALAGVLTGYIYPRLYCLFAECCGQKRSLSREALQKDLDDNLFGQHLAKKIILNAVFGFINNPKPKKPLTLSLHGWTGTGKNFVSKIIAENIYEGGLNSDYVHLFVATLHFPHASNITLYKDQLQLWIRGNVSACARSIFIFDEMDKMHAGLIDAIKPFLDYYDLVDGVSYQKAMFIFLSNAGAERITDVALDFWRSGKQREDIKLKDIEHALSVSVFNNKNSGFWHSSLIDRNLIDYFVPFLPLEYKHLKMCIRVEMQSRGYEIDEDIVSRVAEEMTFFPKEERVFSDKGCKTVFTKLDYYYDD

[19] = biological target: Torsin-1A (Homo sapiens) (UniProt O14656); assay: small-molecule binders of mutant TOR1A in lysate, primary screen, cell lysate, small-molecule microarray, COS7 lysate, 635/667 nm fluorescence (AID 1150); conditions: COS7 hTOR1A mutant lysate, 635 nm fluorescence, higher = more signal;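 also: score pools 667 nm emission and signal to noise measuring lysate protein binding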
[20] = system: Sonic hedgehog protein (Shh); assay: small-molecule binders of Shh protein, primary screen, biochemical, small-molecule microarray, 635/667 nm fluorescence (AID 1151); conditions: small-molecule microarray binding, 635 nm fluorescence; higher = more signal;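 also: Shh protein binding to compounds spotted on small-molecule microarray slides; score combines spot fluorescence intensity with signal-to-noise across triplicate slides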

SMILES | composite z-score [1] | composite z-score [2] | composite z-score [3] | composite z-score [4] | composite z-score [5] | composite z-score [6] | z-score [7] | composite z-score [8] | composite z-score [9] | z-score [10] | composite z-score [11] | z-score [12] | z-score [13] | z-score [14] | z-score [15] | composite z-score [16] | composite z-score [17] | composite z-score [18] | composite z-score [19] | composite z-score [20]
COc1ccc(C(O)C2C=CC3C(=O)N(C)C(=O)C3N2N2CCCCC2)cc1 (stereo not given) | 2.56 | 1.23 | 0.656 | 0.96 | 0.299 | -0.19 | 0.406 | -0.523 | 1.29 | -1.08 (inactive) | 0.345 | 0.758 (inactive) | -0.3 (inactive) | 0.639 (inactive) | 0.104 (inactive) | 1.54 | 0.158 | 0.718 | 0.849 | -0.381
CCOC(=O)C[C@H]1[C@H](OC(=O)Cc2ccc3c(c2)OCO3)[C@@H](NC(=O)C2CCCCC2)c2cc(OCCCO)ccc2N1C(=O)c1ccc2ccccc2n1 | 0.0779 | 0.684 | 0.309 | 0.581 | 1.39 | 1.71 | -0.678 | 0.816 | -0.176 | 0.862 (inactive) | 0.305 | -3.34 (inactive) | -0.273 (inactive) | 6.45 (inactive) | 0.871 (inactive) | 0.658 | -0.0361 | 0.392 | 0.172 | 1.39
CCCC[C@@H]1C[C@H]1[C@@H](NC(=O)c1ccccc1)c1ccc(Cl)cc1 | -0.0782 | -1.52 | 0.528 | -2.07 | -2.37 | -1.9 | 1.66 | -2.22 | -1.6 | 0.923 (inactive) | -0.546 | -2.6 (inactive) | 0.173 (inactive) | 0.197 (inactive) | 0.699 (inactive) | -1.33 | -0.322 | 4.37 | -0.539 | -1.34
CC(C)(C)OC(=O)CC[C@]1(C(=O)O)N=C(c2ccc(OCCCO)cc2)O[C@H]1c1ccccc1 | 0.548 | 0.611 | 0.0043 | 0.284 | 0.329 | -0.236 | -0.132 | 0.0766 | 0.247 | 0.476 (inactive) | -0.221 | -1.48 (inactive) | -0.278 (inactive) | -0.986 (inactive) | -0.72 (inactive) | 0.235 | -0.102 | -0.272 | 0.113 | -0.899
COc1ccccc1CN1C(=O)c2ccccc2[C@@H](C(=O)NC(C)C)[C@@H]1c1ccc(CO)cc1 | 1.73 | 1.15 | 0.476 | 1.01 | 1.33 | 1.32 | 1.43 | 0.456 | 0.112 | -0.586 (inactive) | 0.428 | -0.486 (inactive) | 0.464 (inactive) | -0.735 (inactive) | -0.784 (inactive) | 0.131 | 0.46 | -0.0764 | 0.0096 | 1.84
COCCCNC(=O)[C@@H]1c2ccccc2C(=O)N(Cc2ccccc2C(F)(F)F)[C@H]1c1ccc(CO)cc1 | -0.175 | 0.569 | 0.278 | -0.873 | -0.211 | -0.372 | 2.81 | -0.295 | -0.488 | -1.26 (inactive) | 0.143 | 0.442 (inactive) | 0.309 (inactive) | -0.385 (inactive) | -1.45 (inactive) | -0.194 | 0.0536 | 0.285 | 0.331 | 0.23
C=CCC(OC(C)=O)[C@@H]1[C@@H](N(Cc2cc3ccccc3o2)C(=O)c2ccc(C)cc2)c2cc(OCCCO)ccc2N1C(=O)Cc1ccc2ccccc2c1 (stereo not given in full) | -0.631 | -0.627 | 0.105 | -0.638 | 0.119 | -0.421 | 1.91 | -0.281 | -0.152 | -1.72 (inactive) | -0.109 | 0.218 (inactive) | -0.956 (inactive) | 2.37 (inactive) | -0.072 (inactive) | -0.172 | -0.0523 | -0.0509 | -0.0619 | 0.0781
CCOC(=O)C[C@H]1[C@H](OC(=O)c2ccccc2-c2ccccc2)[C@@H](NC(=O)CC(C)C)c2cc(OCCCO)ccc2N1C(=O)c1ccc2ccccc2n1 | -0.123 | 0.304 | 0.162 | 0.335 | 0.323 | 0.318 | 0.488 | 0.76 | 0.152 | 0.365 (inactive) | 0.0056 | -0.431 (inactive) | 1.51 (inactive) | 8.37 (active) | 0.724 (inactive) | 0.543 | -0.016 | 0.0167 | 0.0401 | 0.196
O=C(NC1CC1)[C@@H]1c2ccccc2C(=O)N(Cc2ccccc2)[C@H]1c1ccc(CO)cc1 | 0.522 | 0.802 | -0.747 | 0.497 | 0.665 | 0.483 | 2.09 | 0.626 | 0.905 | 0.017 (inactive) | 0.336 | -0.878 (inactive) | -0.55 (inactive) | -0.825 (inactive) | -1.22 (inactive) | -0.928 | 0.0111 | -0.892 | -0.665 | 0.443
COC(=O)C1(Cc2ccccc2)C=C2C(=C(C(C)C)C(=O)C2C)CN1 (stereo not given) | 3.27 | -0.11 | 0.757 | -0.72 | -1.25 | -1.07 | -1.83 | -1.36 | 0.349 | 1.27 (inactive) | 0.131 | -0.576 (inactive) | 0.429 (inactive) | 0.59 (inactive) | -0.173 (inactive) | -0.333 | 0.147 | 0.334 | 0.707 | -0.45
